Source: PubChem BioAssay (NCATS)
Unmarked numbers belong to inactive results. Records with an inconclusive call do not appear. Activity calls are given as the source filed them. Unless noted, calls follow the shape of the full dose curve.

Key:
[1] = Cell Viability - BJ (AID 421); settings: BJ fibroblast viability, qHTS;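 also: potency is read from the fitted curve at half-maximal effect; cells exposed to compound for 40 hours at 37 °C before readout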
Procedure, shortened: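 Normal human BJ foreskin fibroblasts, 1500/well in complete medium, treated 40 hr at 37 °C. Cellular ATP by CellTiter-Glo luminescence; normalized to DMSO and 100 uM tamoxifen, AC50 from Hill fit.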

[2] = Cell Viability - Jurkat (AID 426;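 active = dose-dependent loss of cell ATP signal giving a full or clear fitted curve, ranked by lower potency value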; also: potency is read from the fitted curve at half-maximal effect); settings: qHTS
Procedure, shortened: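 Jurkat (Clone E6-1) cells, 5000/well in complete medium, exposed to compounds for 40 hr at 37C; intracellular ATP measured by CellTiter-Glo luminescence after 20 min at room temperature. AC50 from Hill fits.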

[3] = Cell Viability - Hek293 (AID 427;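 active = compounds whose dose-response curve shows a full or clear partial loss of cell viability, called from curve shape rather than a numeric limit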;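 also: potency is read from the fitted curve at half-maximal effect; cells exposed to compound for 40 hours at 37 °C before reading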); settings: qHTS
Procedure, shortened: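 HEK293 cells in complete medium were exposed to compound for 40 hr at 37 °C, then cellular ATP was read by CellTiter-Glo luminescence. Data were normalized to DMSO (basal) and 100 uM tamoxifen (100% inhibition), and AC50 came from Hill fits.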

[4] = Cell Viability - HepG2 (AID 433); settings: qHTS;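 also: potency is read from the fitted curve at half-maximal effect; potency for ATP loss meaning cytotoxicity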
Procedure, shortened: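 Cytotoxicity read as ATP loss (CellTiter-Glo luminescence) after 40 hr compound exposure of HepG2, 1500 cells/well, 37 °C. AC50 by Hill equation; 0% set by DMSO, 100% inhibition by 100 uM tamoxifen.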

[5] = Cell Viability - MRC5 (AID 434); settings: MRC5 lung fibroblast viability, qHTS;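 also: potency is read from the fitted curve at half-maximal effect; potency reflects cytotoxicity seen as loss of intracellular ATP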
Procedure, shortened: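 MRC5 normal human lung fibroblasts (1500/well) were treated with compounds for 40 hr at 37 °C in complete medium, and viable cells were measured as intracellular ATP by CellTiter-Glo luminescence. AC50 came from Hill fits, normalized to DMSO and 100 uM tamoxifen.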

[6] = Cell Viability - SK-N-SH (AID 435); settings: SK-N-SH neuroblastoma cell viability qHTS; also: potency is read from the fitted curve at half-maximal effect
Procedure, shortened: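 qHTS cytotoxicity: CellTiter-Glo ATP luminescence after 40 h compound exposure of human neuroblastoma SK-N-SH cells at 37 °C. AC50 derived by Hill-equation fitting, with DMSO as basal and 100 uM tamoxifen as full inhibition.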

[7] = target: Cytochrome P450 1A2 (Homo sapiens) (UniProt P05177); assay: p450-cyp1a2 (AID 410); settings: recombinant CYP1A2, luciferin-ME demethylation, luminescence; series mostly up to 25.6 µM; also: potency is read from the fitted curve at half-maximal effect
Sequence of Cytochrome P450 1A2 (Homo sapiens) (P05177 whole entry, looked up): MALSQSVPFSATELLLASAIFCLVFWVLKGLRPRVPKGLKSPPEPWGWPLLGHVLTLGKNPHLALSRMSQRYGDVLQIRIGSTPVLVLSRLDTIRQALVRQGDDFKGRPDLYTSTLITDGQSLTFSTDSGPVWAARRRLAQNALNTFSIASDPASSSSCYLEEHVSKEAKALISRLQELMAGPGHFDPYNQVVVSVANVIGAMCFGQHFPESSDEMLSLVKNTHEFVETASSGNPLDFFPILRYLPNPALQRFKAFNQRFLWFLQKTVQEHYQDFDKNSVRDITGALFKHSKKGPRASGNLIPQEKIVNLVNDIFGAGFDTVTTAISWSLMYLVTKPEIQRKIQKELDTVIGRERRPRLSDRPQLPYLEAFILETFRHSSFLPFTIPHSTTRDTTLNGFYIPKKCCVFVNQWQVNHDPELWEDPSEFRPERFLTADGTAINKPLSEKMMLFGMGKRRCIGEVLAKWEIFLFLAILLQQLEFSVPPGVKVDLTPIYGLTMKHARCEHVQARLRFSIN
Procedure, shortened: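 20nM CYP1A2 with 100uM Luciferin-ME (at Km) in 100mM KPO4; compound preincubated 10 min, NADPH regeneration added, 60 min at room temperature. Luciferin quantified by luminescence after detection reagent; normalized to 57 uM furafylline.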

[8] = target: Lysosomal acid glucosylceramidase (Homo sapiens) (UniProt P04062); assay: Glucocerebrosidase-p2 (AID 348; in the data active = potency below about 10 µM; also: potency is read from the fitted curve at half-maximal effect); settings: purified GBA, blue fluorogenic substrate, 40 min
Sequence of Lysosomal acid glucosylceramidase (Homo sapiens) (P04062 whole entry, looked up): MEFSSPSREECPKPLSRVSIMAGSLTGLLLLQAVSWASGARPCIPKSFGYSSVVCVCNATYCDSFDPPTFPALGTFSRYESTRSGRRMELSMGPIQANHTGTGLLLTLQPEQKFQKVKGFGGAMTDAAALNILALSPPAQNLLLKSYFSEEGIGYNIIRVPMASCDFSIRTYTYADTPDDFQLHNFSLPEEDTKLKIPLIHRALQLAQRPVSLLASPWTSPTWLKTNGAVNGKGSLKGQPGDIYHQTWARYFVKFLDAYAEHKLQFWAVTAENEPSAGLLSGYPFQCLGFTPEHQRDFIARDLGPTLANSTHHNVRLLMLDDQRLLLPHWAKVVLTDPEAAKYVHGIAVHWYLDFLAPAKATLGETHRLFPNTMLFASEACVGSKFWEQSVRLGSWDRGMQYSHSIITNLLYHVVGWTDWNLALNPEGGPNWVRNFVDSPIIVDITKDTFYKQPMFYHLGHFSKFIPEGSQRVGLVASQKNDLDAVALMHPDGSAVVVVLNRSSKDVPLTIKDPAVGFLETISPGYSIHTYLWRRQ
Procedure, shortened: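 Compounds titrated from 0.6 nM upwards against 0.2 nM enzyme in pH 5.9 citric acid/KH2PO4, taurocholate, tween-20; blue fluorogenic substrate 80 uM, 40 min room temperature, stopped and read Ex 365/Em 440 for AC50.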

[9] = AP1 Signaling Pathway (AID 357; active = well fitted curve in either direction with a large enough effect, not every such curve was filed as active;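 also: ME-180 reporter cells stimulated with EGF at its EC50 level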); settings: ME-180 (cervical carcinoma) AP-1-bla reporter, EGF-induced, beta-lactamase ratio, 5 h; series mostly up to 17.2 µM
Procedure, shortened: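 First, ME-180 AP-1-bla cells were cultured overnight at 37 °C in low-serum Opti-MEM. Next, titrated compounds with EC50 EGF were incubated 5 hours. Finally, CCF4 was added for 2.5 hours and the 460/530 nm ratio recorded.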

[10] = NFAT Signaling Pathway (AID 444; active = well fitted curve in either direction with a large enough effect, not every such curve was filed as active;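 also: carbachol stimulus at about its EC50 of 1 µM final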); settings: Jurkat NFAT-bla M1, carbachol, beta-lactamase ratio, 5 h; series mostly up to 17.2 µM
Procedure, shortened: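 Jurkat cells carrying an NFAT-driven β-lactamase reporter and co-transfected muscarinic M1 receptor were treated with compound plus carbachol (1 uM final, an EC50 level) for 5 h at 37 °C. CCF4 loading followed for 1 h at RT; 460/530 nm ratio gave %activity.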

With `CC(=O)O[C@@H]1CC(C)=C2[C@H]1[C@H](C)CC[C@H]2/C=C(\C)C(=O)O` the Potency [1] was > 92 µM, the Potency [2] was > 92 µM and the Potency [3] was > 92 µM. The Potency [4] was > 92 µM, the Potency [5] was > 92 µM and the Potency [6] was > 92 µM.

For `COc1ccc(C[C@H](N)C(=O)N[C@@H]2[C@H](O)[C@H](n3cnc4c(N(C)C)ncnc43)O[C@@H]2CO)cc1`, the Potency [7] was “inactive”.

With `Cc1ccccc1CN1C2=NCCN2C(=O)C2=C1CCN(Cc1ccccc1)C2` the Potency [8] was > 11.4 µM, the outcome [9] was “inactive” and the Potency [7] was “inactive”. The outcome [10] was “inactive”.

With `O=C1NC(=O)C(c2cn(-c3ccccc3)nc2-c2ccc(F)cc2)N1` (configuration not stated) the outcome [9] was “inactive” and the outcome [10] was “inactive”.

In the case of `Cc1ccc(N)cc1O`, the Potency [1] is reported as > 92 µM, the Potency [2] is reported as > 92 µM and the Potency [3] is reported as > 92 µM. For the same compound, the Potency [4] was > 92 µM, the Potency [5] was > 92 µM and the Potency [6] was > 92 µM.

With `Nc1ccccc1N` the Potency [1] was > 92 µM, the Potency [3] was > 92 µM and the Potency [4] was > 92 µM. For the same compound, the Potency [5] was > 92 µM and the Potency [6] was > 92 µM.

In the case of `COc1ccc2c(OC)c3ccoc3nc2c1OC`, the outcome [9] is reported as “inactive”, the Potency [7] is reported as 0.0794 µM (active) and the outcome [10] is reported as “inactive”.
